Reference: PMC12440807

Each substance was assayed against Transcription elongation factor SPT6 (UniProt Q7KZ85) (assay: cross-link between two proteins; cross-linking mass spectrometry).

Substance | listed as a hit
Transcription elongation factor SPT5, O00267 | yes
Transcription elongation factor SPT4, P63272 | yes
DNA-directed RNA polymerase II subunit RPB7, P62487 | yes
